Where “and” joins values, the source holds several entries; their conditions need not be identical. Equal values may be shown once. Inconclusive results are not listed. More than one record can exist for a structure, and the calls need not agree. Calls of active or inactive are those of the source. Unless noted, the call rests on the fitted dose curve; in most records, active means well fitted curve in the direction sought with a large enough effect; inconclusive means small, poorly fitted or top-dose-only effect, or another doubt; inactive means no such curve, though single readings can be large; an effect the other way counts as inactive or inconclusive.
Experiments:
[1] = molecular target: Voltage-gated inwardly rectifying potassium channel KCNH2 (Homo sapiens) (UniProt Q12809); test: qHTS Assay for Small Molecule Inhibitors of the Human hERG Channel Activity (AID 588834);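 further: lower thallium flux fluorescence means stronger hERG block; nearly all actives have a fitted effect of over 50% in size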; further: potency means the concentration at half of the fitted maximal effect
Method in brief: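 Blockade is seen as reduced FluxOR thallium-flux fluorescence in U2OS cells expressing hERG from a BacMam construct, in Opti-MEM with 2% FCS. Concentration-response data fitted to the Hill equation for AC50.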

[2] = molecular target: Luciferin 4-monooxygenase (Photinus pyralis) (UniProt P08659); test: Biochemical firefly luciferase enzyme assay for NPC (AID 624030);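 further: purified P. pyralis luciferase at 10 nM with luciferin and ATP substrate; series mostly up to about 59 µM; nearly all actives have a fitted effect of over 70% in size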
Method in brief: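 Purified P. pyralis luciferase at 10 nM in 50 mM Tris Acetate (final), luminescence read within 5 minutes of enzyme addition to compounds. Activity normalised to PTC124 versus DMSO; concentration-response curves classed by r2, magnitude and activity.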

[3] = S16 Schwann cell viability assay (CellTiter-Glo assay) (AID 624031); further: nearly all actives have a fitted effect of over 70% in size; further: potency means the concentration at half of the fitted maximal effect
Method in brief: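 Following overnight culture in 10% FBS DMEM, parental S16 rat Schwann cells are dosed for 24 h at 37 °C. Viability is read as CellTiter-Glo luminescence and expressed as % activity relative to DMSO (0%) and no-cell wells.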

[4] = S16 Schwann cell PMP22 intronic element beta-lactamase assay (AID 624044; calls by dose curve; further: nearly all actives have a fitted effect of over 15% in size; further: potency means the concentration at half of the fitted maximal effect)
Method in brief: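 Rat S16 Schwann cells with beta-Lac driven by a PMP22 intronic element, compound-treated 24 h at 37 °C. LiveBLAzer FRET B/G read: 460 nm normalized to potassium clavulanate vs DMSO; 535 nm FRET as viability; concentration-effect curves classified.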

[5] = molecular target: Glutaminase kidney isoform, mitochondrial (Homo sapiens) (UniProt O94925); test: qHTS for Inhibitors of Glutaminase (GLS): LOPAC Validation (AID 624146); further: nearly all actives have a fitted effect of over 60% in size; further: potency means the concentration at half of the fitted maximal effect
Method in brief: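 Compounds were pin-transferred onto hKGA, after which L-glutamine (1 mM solution) and a detection mix of glutamate oxidase, HRP and Amplex Red were added. Initial and 30 min RT fluorescence reads were collected.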

[6] = qHTS of Trypanosoma Brucei Inhibitors: LOPAC Validation (AID 624147)
Method in brief: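 Glycolytic pyruvate kinase of T. brucei was incubated with substrate, test compound and 130 uM ADP for 45 minutes at room temperature. Luminescent Kinase-Glo Plus signal was measured after 10 minutes.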

[7] = S16 Schwann cell PMP22 intronic element firefly luciferase assay (AID 624032); further: nearly all actives have a fitted effect of over 30% in size; further: potency means the concentration at half of the fitted maximal effect
Method in brief: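 Rat S16 Schwann cells stably carrying firefly luciferase driven by a PMP22 intronic element, in 10% FBS, treated 24 h at 37 C. ONE-Glo luminescence normalized to PTC124 control and DMSO (0%); curves classed by r2, magnitude and activity.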

Measured: Potency

Sequence of Voltage-gated inwardly rectifying potassium channel KCNH2 (Homo sapiens) (Q12809 whole entry, looked up): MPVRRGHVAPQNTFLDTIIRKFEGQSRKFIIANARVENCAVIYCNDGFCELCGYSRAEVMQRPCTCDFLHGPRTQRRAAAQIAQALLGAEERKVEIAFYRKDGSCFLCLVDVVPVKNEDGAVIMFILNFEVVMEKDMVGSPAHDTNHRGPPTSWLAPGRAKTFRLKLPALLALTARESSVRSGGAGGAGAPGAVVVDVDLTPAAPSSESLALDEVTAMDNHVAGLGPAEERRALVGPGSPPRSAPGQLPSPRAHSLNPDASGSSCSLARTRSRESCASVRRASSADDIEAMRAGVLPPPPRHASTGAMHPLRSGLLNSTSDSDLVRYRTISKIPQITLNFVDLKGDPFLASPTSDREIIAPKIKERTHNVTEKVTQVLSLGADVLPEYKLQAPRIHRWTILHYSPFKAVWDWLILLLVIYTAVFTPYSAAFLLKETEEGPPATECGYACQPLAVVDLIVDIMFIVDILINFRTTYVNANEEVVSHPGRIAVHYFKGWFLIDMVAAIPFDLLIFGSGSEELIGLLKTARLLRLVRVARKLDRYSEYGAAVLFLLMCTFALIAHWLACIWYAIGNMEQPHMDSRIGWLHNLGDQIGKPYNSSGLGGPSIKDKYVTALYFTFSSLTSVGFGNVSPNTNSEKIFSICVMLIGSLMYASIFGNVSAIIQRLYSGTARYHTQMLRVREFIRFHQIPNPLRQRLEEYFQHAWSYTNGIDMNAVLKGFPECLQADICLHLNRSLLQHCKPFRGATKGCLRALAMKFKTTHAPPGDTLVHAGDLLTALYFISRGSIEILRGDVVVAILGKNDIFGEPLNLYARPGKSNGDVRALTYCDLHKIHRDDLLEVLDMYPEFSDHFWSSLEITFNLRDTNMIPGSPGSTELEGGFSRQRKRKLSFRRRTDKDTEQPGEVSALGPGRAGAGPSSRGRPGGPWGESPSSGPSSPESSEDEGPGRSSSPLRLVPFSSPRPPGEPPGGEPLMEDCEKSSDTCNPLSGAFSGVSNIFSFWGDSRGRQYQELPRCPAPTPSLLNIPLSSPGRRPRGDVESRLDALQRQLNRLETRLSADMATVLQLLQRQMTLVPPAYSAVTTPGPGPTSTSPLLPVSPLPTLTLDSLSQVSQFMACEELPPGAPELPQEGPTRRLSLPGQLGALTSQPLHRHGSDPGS
Sequence of Glutaminase kidney isoform, mitochondrial (Homo sapiens) (O94925 whole entry, looked up, canonical isoform): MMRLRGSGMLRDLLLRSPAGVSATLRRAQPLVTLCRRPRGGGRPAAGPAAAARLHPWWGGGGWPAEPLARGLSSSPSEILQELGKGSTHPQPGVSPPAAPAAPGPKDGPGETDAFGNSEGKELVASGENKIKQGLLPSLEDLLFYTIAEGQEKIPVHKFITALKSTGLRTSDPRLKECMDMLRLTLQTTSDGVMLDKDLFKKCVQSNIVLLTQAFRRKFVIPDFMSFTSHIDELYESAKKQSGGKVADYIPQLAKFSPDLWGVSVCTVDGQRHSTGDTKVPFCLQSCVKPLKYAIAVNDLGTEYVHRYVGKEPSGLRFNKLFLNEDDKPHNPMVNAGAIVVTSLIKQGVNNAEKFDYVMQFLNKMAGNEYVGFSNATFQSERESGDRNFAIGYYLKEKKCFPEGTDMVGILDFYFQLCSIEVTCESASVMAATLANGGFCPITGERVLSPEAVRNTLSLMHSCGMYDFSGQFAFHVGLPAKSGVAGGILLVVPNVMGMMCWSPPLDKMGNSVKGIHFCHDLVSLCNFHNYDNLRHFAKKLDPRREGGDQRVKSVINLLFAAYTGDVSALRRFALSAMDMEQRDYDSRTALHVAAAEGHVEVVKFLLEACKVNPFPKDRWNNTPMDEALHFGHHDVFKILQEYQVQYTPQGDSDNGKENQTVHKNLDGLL
Sequence of Luciferin 4-monooxygenase (Photinus pyralis) (P08659 whole entry, looked up): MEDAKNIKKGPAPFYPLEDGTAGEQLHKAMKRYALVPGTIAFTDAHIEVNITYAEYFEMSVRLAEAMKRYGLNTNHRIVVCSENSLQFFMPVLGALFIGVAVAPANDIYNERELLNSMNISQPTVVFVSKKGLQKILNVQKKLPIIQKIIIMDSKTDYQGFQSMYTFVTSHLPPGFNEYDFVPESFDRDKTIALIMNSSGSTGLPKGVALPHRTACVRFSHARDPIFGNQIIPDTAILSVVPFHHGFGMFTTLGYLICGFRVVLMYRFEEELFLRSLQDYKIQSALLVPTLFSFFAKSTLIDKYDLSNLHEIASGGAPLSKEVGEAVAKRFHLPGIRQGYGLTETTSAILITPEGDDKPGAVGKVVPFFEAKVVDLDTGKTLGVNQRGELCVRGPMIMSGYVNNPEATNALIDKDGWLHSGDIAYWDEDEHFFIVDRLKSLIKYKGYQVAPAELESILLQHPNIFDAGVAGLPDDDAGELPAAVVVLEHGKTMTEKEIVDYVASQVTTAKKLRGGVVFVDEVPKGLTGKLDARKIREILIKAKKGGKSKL

CCOC(=O)C1=C(C)NC(C)=C(C(=O)OC)C1c1cccc([N+](=O)[O-])c1 (centres undefined)
not listed: [7]
inactive: all other assays above

OCCN1CCN(CCCN2c3ccccc3C=Cc3ccccc32)CC1
inactive: [2] | [5] | [6]
active: [1] 12600 nM | [3] 28.7 µM | [7] 36.1 µM

Cc1nnc(SCC2=C(C(=O)O)N3C(=O)[C@@H](NC(=O)Cn4cnnn4)[C@H]3SC2)s1
not listed: [4]
inactive: all other assays above

O=C(O)CN(CCN(CC(=O)O)CC(=O)O)CCN(CC(=O)O)CC(=O)O
not listed: [4] | [7]
inactive: all other assays above

CCOC(=O)c1cnc2c(cnn2CC)c1NN=C(C)C
not listed: [5]
inactive: all other assays above

Cc1scc2c1N(C(=O)CN1CCN(C)CC1)c1ccccc1NC2=O
not listed: [4] | [7]
inactive: all other assays above

Nc1nc(N)c2nc(-c3ccccc3)c(N)nc2n1
not listed: [4] | [6]
inactive: all other assays above

CN(C)CCOC(=O)COc1ccc(Cl)cc1
not listed: [4]
inactive: all other assays above

CCN(CC)CCCN(c1ccccc1)C1Cc2ccccc2C1
active: [1] 794 nM | [3] 14.4 µM | [7] 16.1 µM
inactive: [2] | [5] | [6]

CCO/C([O-])=N/c1c[n+](N2CCOCC2)no1
not listed: [4] | [6]
inactive: all other assays above

CN(C)C(=O)Oc1cccc([N+](C)(C)C)c1
not listed: [4]
inactive: all other assays above

COC(=O)[C@@H](N)Cc1ccc(O)c(O)c1
not listed: [3] | [5]
inactive: all other assays above

CCCCNc1ccc(C(=O)OCCN(C)C)cc1
not listed: [4]
inactive: all other assays above

CSc1ccc(C(=O)c2[nH]c(=O)[nH]c2C)cc1
not listed: [4]
inactive: all other assays above

CC(C(=O)O)c1ccc(CC2CCCC2=O)cc1 (centres undefined)
not listed: [3] | [6]
inactive: all other assays above

CCN1CCC[C@H]1CNC(=O)c1c(O)c(Cl)cc(Cl)c1OC
inactive and 15.8 µM (active): [1]
not listed: [4]
inactive: all other assays above

Cc1nc2c([nH]1)c(=O)n(C)c(=O)n2Cc1ccco1
inactive: [1] | [2] | [3] | [5]

CN1CCN(CC(=O)N2c3ccccc3C(=O)Nc3cccnc32)CC1
not listed: [4]
inactive: all other assays above

COC(=O)C1=C(C)NC(C)=C(C(=O)OC(C)(C)CN(C)CCC(c2ccccc2)c2ccccc2)C1c1cccc([N+](=O)[O-])c1 (centres undefined)
active: [1] 891 nM | [7] 22.8 µM
inactive: [2] | [4] | [5]

Cc1ccc(=O)n(-c2ccccc2)c1
not listed: [4]
inactive: all other assays above

COc1ccc(CCN(C)CCCC(C#N)(c2cc(OC)c(OC)c(OC)c2)C(C)C)cc1OC (centres undefined)
active: [1] 11.2 µM and 2 µM
not listed: [4]
inactive: all other assays above

CCN(CC)CCNC(=O)c1ccc(NC(C)=O)cc1
inactive: [2] | [3] | [7] | [5]

CCn1ccnc1CC1COc2ccccc2O1 (centres undefined)
not listed: [1] | [4]
inactive: all other assays above

CCCCCCCC/C=C\CCCCCCCC(=O)NCc1ccc(O)c(OC)c1
inactive: [2] | [3] | [6]
active: [7] 4.55 µM | [4] 12.6 µM

CCNC(=O)N1CCN(CCCC(c2ccc(F)cc2)c2ccc(F)cc2)CC1
inactive: [2] | [5]
active: [1] 56.2 nM | [7] 1.44 µM

CCN(CC)CC(=O)Nc1c(C)cccc1C
not listed: [1]
inactive: all other assays above

CC(C)[N+](C)(CCOC(=O)C1c2ccccc2Oc2ccccc21)C(C)C
not listed: [1] | [4]
inactive: all other assays above

COc1ccc2c(c1OC)C(=O)O[C@@H]2[C@H]1c2c(cc3c(c2OC)OCO3)CCN1C
inactive: [1] | [5] | [6]

CCN1CCc2nc(N)oc2CC1
inactive: [2] | [3] | [7]

NC(Cc1ccc(Cl)cc1)C(=O)O (centres undefined)
not listed: [1] | [4]
inactive: all other assays above

C[N+](C)(C)CCCCCCCCCC[N+](C)(C)C
not listed: [2] | [4]
inactive: all other assays above

OC(CCN1CCCCC1)(c1ccccc1)C1CCCCC1 (centres undefined)
not listed: [1] | [4]
inactive: all other assays above

Cc1cccc(C)c1NC(=O)C(C)N (centres undefined)
inactive: [1] | [5] | [6]

O=C(CCNNC(=O)c1ccncc1)NCc1ccccc1
not listed: [1] | [6]
inactive: all other assays above

N[C@@H](COP(=O)(O)O)C(=O)O
inactive: [1] | [5]

NCCCNCCSP(=O)(O)O
not listed: [1] | [4]
inactive: all other assays above

Cc1nc2ccccn2c(=O)c1CCN1CCC(C(=O)c2ccc(F)cc2)CC1
not listed: [1]
inactive: all other assays above

CCCOc1ccccc1-c1nc2n[nH]nc2c(=O)[nH]1
not listed: [1] | [4]
inactive: all other assays above

CC(C)NNC(=O)c1ccncc1
not listed: [1] | [4]
inactive: all other assays above

O=C(O)CP(=O)(O)O
inactive: [2] | [3] | [7] | [5]

CN(C)CCCN1c2ccccc2Sc2ccccc21
inactive: [2] | [6]
active: [1] 3.98 µM and 10 µM

C[C@]12CC[C@@H]3c4ccc(O)cc4C[C@@H](CCCCCCCCCS(=O)CCCC(F)(F)C(F)(F)F)[C@H]3[C@@H]1CC[C@@H]2O (some centres undefined)
inactive: [1] | [6]

COc1cc2c(cc1OC)-c1cc(=Nc3c(C)cc(C)cc3C)n(C)c(=O)n1CC2
active: [3] 32.2 µM | [7] 6.42 µM | [4] 22.4 µM
inactive: [2] | [5] | [6]

CN1C(=O)CC[C@H]1c1cccnc1
inactive: [1] | [5]

C#CCN(C)CCCOc1ccc(Cl)cc1Cl
active: [1] 12600 nM
inactive: [7] | [4] | [5] | [6]

FC(F)(F)c1ccccc1-n1ccnc1
not listed: [1]
inactive: all other assays above

CCN(CC)CCNC(=O)c1cc(S(C)(=O)=O)ccc1OC
inactive: [2] | [3] | [7] | [5]

CNCCCN1c2ccccc2CCc2ccccc21
inactive: [1] | [2] | [5]

CN1CCN(C2=Nc3ccccc3Oc3ccc(Cl)cc32)CC1
inactive: [2] | [3] | [7] | [5]

CCCN(CCC)C(=O)C(CCC(=O)O)NC(=O)c1ccccc1 (centres undefined)
inactive: [1] | [5] | [6]

CC(C)COCC(CN(Cc1ccccc1)c1ccccc1)N1CCCC1 (centres undefined)
inactive: [1] | [2] | [4] | [6]
active: [5] 2.24 µM

COCCc1ccc(OCC(O)CNC(C)C)cc1 (centres undefined)
inactive: [1] | [2] | [5] | [6]

COCC(=O)O[C@]1(CCN(C)CCCc2nc3ccccc3[nH]2)CCc2cc(F)ccc2[C@@H]1C(C)C
active: [3] 10.2 µM | [7] 10.2 µM | [4] 25.1 µM
inactive: [2] | [5] | [6]

NC1=NCC2c3ccccc3Cc3ccccc3N12 (centres undefined)
not listed: [1] | [4]
inactive: all other assays above

CC(C)(C)c1ccc(C(=O)CCCN2CCC(OC(c3ccccc3)c3ccccc3)CC2)cc1
inactive: [2] | [5] | [6]
active: [3] 20.3 µM | [7] 20.3 µM

c1cc(CN2CCCCC2)cc(OCCCNc2nc3ccccc3s2)c1
not listed: [1] | [3]
inactive: all other assays above

Cc1ccc(/C(=C\CN2CCCC2)c2ccccn2)cc1
inactive: [2] | [3] | [5] | [6]

O=C(CCCN1CCC(O)(c2cccc(C(F)(F)F)c2)CC1)c1ccc(F)cc1
inactive: [2] | [7] | [5]

CC[N+](C)(C)c1cccc(O)c1
not listed: [1] | [4]
inactive: all other assays above

Cc1ccc(Cl)c(Nc2ccccc2C(=O)O)c1Cl
not listed: [1] | [4]
inactive: all other assays above

CCCNC(C)C(=O)Nc1ccccc1C (centres undefined)
inactive: [5] | [6]

CC(C)NCC(O)c1cc(O)cc(O)c1 (centres undefined)
active: [5] 7.08 µM

CN(C)CCN(Cc1cccs1)c1ccccn1
inactive: [2] | [7] | [5]

C=CCc1ccccc1OCC(O)CNC(C)C (centres undefined)
not listed: [1] | [4]
inactive: all other assays above

C[C@@H](O)[C@H]1C(=O)N2C(C(=O)O)=C(SCCN=CN)C[C@H]12
inactive: [6]

C(=C\c1ccccc1)/CN1CCN(C(c2ccccc2)c2ccccc2)CC1
inactive: [5] | [6]

CO[C@@]1(NC(=O)CSCC#N)C(=O)N2C(C(=O)O)=C(CSc3nnnn3C)CS[C@@H]21
inactive: [6]

NC(=O)c1cn(Cc2c(F)cccc2F)nn1
not listed: [1] | [4]
inactive: all other assays above
